Assay results published in PubChem BioAssay (NCI).
Values joined by “and” are separate entries in the source; they are usually repeats but may differ in a detail not shown here. Equal entries are not always repeated. This is part of a sample that, as a whole, favours compounds with a hit. Of some 83,000 tested, about 20% had one in any assay.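 Note: values are percent growth. 100 is the growth of untreated cells, values between 100 and 0 indicate rising inhibition; between -100 and 0 indicates cell death.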 Active and inactive are the calls of the source. How the source made its calls: active means growth percent below 10; inactive means the rest.

Experiments:
Assay in all cases: NCI-60 one-dose screen, 48 h (100 = growth as untreated, 0 = no growth, -100 = all killed)
[1] = tested on: SK-MEL-2 melanoma
[2] = tested on: EKVX NSCLC
[3] = tested on: SN12C renal
[4] = tested on: UO-31 renal
[5] = tested on: TK-10 renal
[6] = tested on: ACHN renal; details: 10 µM unless noted
[7] = tested on: A498 renal
[8] = tested on: CCRF-CEM leukemia
[9] = tested on: MOLT-4 leukemia
[10] = tested on: CAKI-1 renal; details: 10 µM unless noted

Measured: growth

CCN(Cc1ccccc1)c1ccc(/C=C2\COc3ccccc3C2=O)cc1
inactive: [1]; 10 µM 102% | [1]; 100 µM 21.8% | [2]; 10 µM 102% | [2]; 100 µM 36.9% | [3]; 10 µM 94.5% | [3]; 100 µM 53.2% | [4]; 10 µM 83.8% | [4]; 100 µM 18.6% | [5]; 10 µM 119% | [5]; 100 µM 53.3% | [6] 101% | [7]; 10 µM 91.3% | [7]; 100 µM 40.2% | [8]; 10 µM 104% | [8]; 100 µM 15% | [9]; 10 µM 78.6% | [9]; 100 µM 10.5%

CC[C@]12CN3CCc4c([nH]c5ccccc45)[C@@](C(=O)OC)(c4cc5c(cc4OC)N(C)[C@H]4[C@@](O)(C(=O)OC)[C@H](OC(C)=O)[C@]6(CC)C=CCN7CC[C@]54[C@@H]76)CC(C3)[C@H]1O2 (some centres undefined)
88% (inactive) and -96.5% (active): [5]; 100 µM
inactive: [1]; 10 µM unless noted 31% | [2]; 10 µM unless noted 28.4% | [3]; 10 µM unless noted 29.1% | [4]; 10 µM unless noted 32.8% | [5]; 10 µM 27.6% | [6] 40.5% | [10] 38.9% | [9]; 10 µM unless noted 25.7%
active: [7]; 10 µM unless noted -12.3% | [8]; 10 µM unless noted 5.37%

CCc1c2c(nc3ccc(OCc4ccc(B5OC(C)(C)C(C)(C)O5)cc4)cc13)-c1cc3c(c(=O)n1C2)COC(=O)[C@]3(O)CC
active: [3]; 10 µM unless noted 3.16% | [4]; 10 µM unless noted -13.2% | [6] -9.99% | [10] -1.75% | [7]; 10 µM unless noted -40.3% | [8]; 10 µM unless noted 8.7% | [9]; 10 µM unless noted 8.97%
inactive: [1]; 10 µM unless noted 20.4% | [2]; 10 µM unless noted 35% | [5]; 10 µM unless noted 39.5%

COc1ccc(Oc2nc(Nc3ccc(N4CCOCC4)cc3)ncc2NC(=O)c2cc(OC)cc(OC)c2)cc1
inactive: [1]; 10 µM unless noted 95.4% | [2]; 10 µM unless noted 94.8% | [3]; 10 µM unless noted 89% | [4]; 10 µM unless noted 55.5% | [5]; 10 µM unless noted 103% | [6] 86.1% | [10] 100% | [8]; 10 µM unless noted 70% | [9]; 10 µM unless noted 53.3%
active: [7]; 10 µM unless noted 8.34%

COc1ccc(C(=O)/C=C/c2ccc(OCc3ccc(Cl)cc3)cc2)cc1OC
active: [5]; 100 µM 0.092% | [7]; 100 µM -33.3%
inactive: [1]; 10 µM 98.3% | [1]; 100 µM 48.5% | [2]; 10 µM 109% | [2]; 100 µM 29.1% | [3]; 10 µM 107% | [3]; 100 µM 28.5% | [4]; 10 µM 85.8% | [4]; 100 µM 41.4% | [5]; 10 µM 101% | [6] 103% | [7]; 10 µM 85.5% | [8]; 10 µM unless noted 73.4% [100 µM] | [9]; 10 µM 90.4% | [9]; 100 µM 62.8%

CCN(CC)/C([O-])=c1\cccc\c1=C1\N=C(c2ccccc2)N=C1[n+]1ccc(-c2ccccc2)cc1
inactive: [1]; 10 µM unless noted 78.1% | [2]; 10 µM unless noted 93.4% | [3]; 10 µM unless noted 89.5% | [4]; 10 µM unless noted 37.1% | [5]; 10 µM unless noted 102% | [6] 95.8% | [10] 99.9% | [7]; 10 µM unless noted 96% | [8]; 10 µM unless noted 84.6% | [9]; 10 µM unless noted 88%

Nc1ncnc2c1C(c1ccc([N+](=O)[O-])cc1)c1sc3c(F)cccc3c1O2 (centres undefined)
inactive: [1]; 10 µM unless noted 107% | [2]; 10 µM unless noted 98.4% | [3]; 10 µM unless noted 97.1% | [4]; 10 µM unless noted 68.4% | [5]; 10 µM unless noted 129% | [6] 89.8% | [10] 74.9% | [7]; 10 µM unless noted 97.8% | [8]; 10 µM unless noted 94.3% | [9]; 10 µM unless noted 93.4%

CN(C)CCCn1c2c(c3ccc(N4CCNCC4)cc3c1=O)C(=O)c1ccccc1-2
active: [2]; 10 µM unless noted -39% | [3]; 10 µM unless noted 6.82% | [4]; 10 µM unless noted 2.6% | [5]; 10 µM unless noted -0.224% | [6] -10.5% | [10] 5.62% | [8]; 10 µM unless noted -4.22% | [9]; 10 µM unless noted -21.9%
inactive: [1]; 10 µM unless noted 39.6% | [7]; 10 µM unless noted 74.3%

CC(=O)N1N=C(c2ccc(Nc3nc(Nc4ccc(F)cc4)nc(Nc4ccc(F)cc4)n3)cc2)CC1c1ccccc1 (centres undefined)
inactive: [1]; 10 µM unless noted 59.9% | [2]; 10 µM unless noted 105% | [3]; 10 µM unless noted 112% | [4]; 10 µM unless noted 80.2% | [5]; 10 µM unless noted 97.6% | [6] 84.6% | [10] 114% | [7]; 10 µM unless noted 85.5% | [9]; 10 µM unless noted 70.2%
active: [8]; 10 µM unless noted -14.7%

CC(C)(C)c1cc(NC(=O)Nc2ccc(-c3cn4c(n3)sc3cc(OCCN5CCOCC5)ccc34)cc2)no1
inactive: [1]; 10 µM unless noted 10.8% | [2]; 10 µM unless noted 47.6% and 68.4% | [3]; 10 µM unless noted 15.6% and 19.3% | [4]; 10 µM unless noted 10.7% and 28.2% | [5]; 10 µM unless noted 24.2% and 45% | [6] 12.4% and 26.7% | [10] 30.4% and 13.4% | [8]; 10 µM unless noted 18.7% and 20%
8.16% (active) and 37.7% (inactive): [7]; 10 µM unless noted
1.69% (active) and 40% (inactive): [9]; 10 µM unless noted

CCCN1C(=O)/C(=c2\sc3n(c2=O)NC2C(N=3)N(CC)C(=O)N2CC)c2ccccc21 (centres undefined)
inactive: [1]; 10 µM unless noted 68.6% | [2]; 10 µM unless noted 55.7% | [3]; 10 µM unless noted 38.1% | [4]; 10 µM unless noted 46.7% | [5]; 10 µM unless noted 86% | [6] 47.5% | [10] 40.7% | [7]; 10 µM unless noted 29% | [8]; 10 µM unless noted 25.1% | [9]; 10 µM unless noted 38%
